Screens: PubChem BioAssay, several laboratories
sEH inhibitor: soluble epoxide hydrolase (human) inhibition | P34913 | recombinant human sEH enzymatic activity assay | inhibition, % at 2 µM | actives 0.34% (n = 91,000) | AID 707; in the data active = inhibition above about 80%
CYP2C19 activ: increases human CYP2C19 enzyme activity | P33261 | recombinant CYP2C19, luciferin-H EGE luminescence; active compounds read high; 0 = fully inhibited enzyme, 1 = untreated enzyme | activation factor at 5 µM | 96,000 tested, under 10 active;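 active = activation factor of at least 2 at 5 µM in the primary screen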;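 also: 0 = wells with 2.5 mM tranylcypromine and 1 = vehicle-only wells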
Target sequence (P33261 whole entry, looked up): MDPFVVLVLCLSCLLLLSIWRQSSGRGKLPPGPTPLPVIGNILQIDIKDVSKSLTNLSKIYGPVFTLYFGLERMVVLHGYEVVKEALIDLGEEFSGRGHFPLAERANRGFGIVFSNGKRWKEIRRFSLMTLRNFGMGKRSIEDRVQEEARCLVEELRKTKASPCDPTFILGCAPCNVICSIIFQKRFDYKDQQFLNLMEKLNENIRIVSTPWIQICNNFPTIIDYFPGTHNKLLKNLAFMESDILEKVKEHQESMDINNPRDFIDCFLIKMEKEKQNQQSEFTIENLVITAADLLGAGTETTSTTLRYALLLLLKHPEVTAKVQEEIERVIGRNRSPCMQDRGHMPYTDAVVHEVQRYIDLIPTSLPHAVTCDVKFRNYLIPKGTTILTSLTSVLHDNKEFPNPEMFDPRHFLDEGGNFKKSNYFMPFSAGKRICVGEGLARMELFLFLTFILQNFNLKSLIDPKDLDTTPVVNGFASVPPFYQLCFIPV
CYP2C9 activ: activators of human CYP2C9. P11712. recombinant CYP2C9, luciferin-H conversion, luminescence; active compounds read high; factor 1 = untreated enzyme, 0 = blocked. activation factor at 5 µM. actives 1.4% (n = 96,000). AID 1024;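 active = activation factor of 2 or more for CYP2C9 at a 5 µM dose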;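 also: 0 = sulfaphenazole-blocked wells and 1 = vehicle-only wells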
sEH act: activators of human soluble epoxide hydrolase; P34913; purified human sEH enzymatic activity, activator screen; activation, % at 2 µM; actives 0.04% (n = 91,000); AID 717; in the data active = activation above about 37%
CYP2C9 inh: inhibitors of human CYP2C9 | P11712 | CYP2C9 Supersomes, luciferin-H conversion, luminescence | inhibition, % at 5 µM | actives 20% (n = 96,000);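 active = blocking of liver enzyme CYP2C9 beyond about 50% at 5 µM, limit read from the data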
CYP2C19 inhib: inhibitors of human CYP2C19 | AID 778 | P33261 | actives 21% (n = 96,000) | inhibition, % at 5 µM | CYP2C19 Supersomes, luciferin-H EGE luminescence, 30 min;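 active = CYP2C19 inhibition above a set limit at 5 µM in the primary screen, cut at about 50% in these data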;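 also: plate controls were negative control wells for no effect and 2.5 mM tranylcypromine positive control for full effect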
Active calls of the source: *. Shown are actives, neighbours in structure and some others; about 27% of the full set was active somewhere.

For N#CC1=C(SCC(=O)c2cc3ccccc3oc2=O)NC(=O)C(C#N)C12CCCC2 (stereo not given) the results were sEH inhibitor 8.6, CYP2C19 activ 0.5, CYP2C9 activ 0.1, sEH act -9.5, CYP2C9 inh 88.4* and CYP2C19 inhib 52.0*.
Screening COC(=O)N1CC(C)N(C(=O)OC)CC1C (stereo not given) returned CYP2C19 activ 0.9, CYP2C9 activ 1, CYP2C9 inh 3.5 and CYP2C19 inhib 12.9.
`CCCN(CCC)C(=O)C1CCN(c2cc(C)nc3c(-c4ccc(OC)c(OC)c4)c(C)nn23)CC1` gave sEH inhibitor 6.3, CYP2C19 activ 0.5, CYP2C9 activ 0.5, sEH act -6.4, CYP2C9 inh 51.3* and CYP2C19 inhib 48.3.
`CC(C)CC(=O)Nc1ccc(N2CCOCC2)cc1` gave sEH inhibitor 9.0, CYP2C19 activ 0.9, CYP2C9 activ 1.1, sEH act -7.0, CYP2C9 inh -5.5 and CYP2C19 inhib 6.7.
Screening CC1CCN(c2nc3ccc(C(=O)N4CCN(Cc5ccc6c(c5)OCO6)CC4)cc3s2)CC1 returned sEH inhibitor 4.6, CYP2C19 activ 0.1, CYP2C9 activ 0.1, sEH act -6.0, CYP2C9 inh 90.0* and CYP2C19 inhib 94.1*.
Screening O=C(Nc1cccnc1)C1(F)C(F)(F)C(F)(F)C(F)(F)C(F)(F)C1(F)F returned sEH inhibitor -11.2, CYP2C19 activ 0.8, CYP2C9 activ 0.6, sEH act 11.2, CYP2C9 inh 43.0 and CYP2C19 inhib 23.6.
`CC(=O)c1c(C)[nH]c(C(=O)Nc2ccc(C)cn2)c1C` gave sEH inhibitor 0.0, CYP2C19 activ 0.7, CYP2C9 activ 0.9, sEH act 0.8, CYP2C9 inh 8.7 and CYP2C19 inhib 33.1.
For O=c1oc(-c2cccc(S(=O)(=O)N3CCOCC3)c2)nc2ccccc12 the results were CYP2C19 activ 1, CYP2C9 activ 0.7, CYP2C9 inh 29.6 and CYP2C19 inhib -4.4.
Screening Clc1ccc(-c2nnc3n2CCCS3)cc1 returned sEH inhibitor 7.6, CYP2C19 activ 1.1, CYP2C9 activ 1.1, sEH act -6.9, CYP2C9 inh -10.6 and CYP2C19 inhib -11.3.
For COc1ccc(/C=C(/C(=O)c2ccc(Cl)cc2Cl)n2cncn2)cc1 the results were sEH inhibitor -7.6, CYP2C19 activ 0.2, CYP2C9 activ 0.1, sEH act 8.9, CYP2C9 inh 91.2* and CYP2C19 inhib 77.2*.
For COC(=O)c1ccc(NC(=O)CCN2CCN(c3ccccc3)CC2)cc1 the results were sEH inhibitor -3.0, CYP2C19 activ 0.7, CYP2C9 activ 0.4, sEH act 4.6, CYP2C9 inh 55.2* and CYP2C19 inhib 26.1.
For O=C(Oc1ccc(-c2nnco2)cc1)N(c1ccccc1)c1ccccc1 the results were sEH inhibitor -1.3, CYP2C19 activ 0.3, CYP2C9 activ 0.6, sEH act 0.6, CYP2C9 inh 39.0 and CYP2C19 inhib 69.2*.
Cc1ccccc1NC(=O)N1CCCC(c2nc(-c3ccc(F)cc3)no2)C1 (stereo not given) was read as CYP2C19 activ 0.5, CYP2C9 activ 0.3, CYP2C9 inh 70.3* and CYP2C19 inhib 53.6*.
`CCOC(=O)c1c(-c2ccc(C)o2)csc1NC(=S)NC(=O)c1ccccc1Br` gave sEH inhibitor -13.8, CYP2C19 activ 0.8, CYP2C9 activ 0.3, sEH act 11.6, CYP2C9 inh 70.8* and CYP2C19 inhib 24.8.
For COc1ccc(C(NC(C)=O)c2ccc3cccnc3c2O)c(OC)c1 (stereo not given) the results were CYP2C19 activ 0.4, CYP2C9 activ 0.6, CYP2C9 inh 41.0 and CYP2C19 inhib 58.5*.
Screening O=C(O)c1cc2c(ccc3ccccc32)oc1=O returned sEH inhibitor -9.9, CYP2C19 activ 1.1, CYP2C9 activ 1.1, sEH act 7.8, CYP2C9 inh -12.7 and CYP2C19 inhib -5.7.
Screening O=CNCCCc1nc2ccccc2n1Cc1cccc2ccccc12 returned sEH inhibitor -1.1, CYP2C19 activ 0, CYP2C9 activ 0.1, sEH act 1.9, CYP2C9 inh 91.3* and CYP2C19 inhib 97.3*.
COC(=O)c1ccc(C(=O)OC)c(NC(=O)COC(=O)C23CC4CC(CC(O)(C4)C2)C3)c1 was read as sEH inhibitor -6.8, CYP2C19 activ 0.9, CYP2C9 activ 0.4, sEH act 5.4, CYP2C9 inh 57.5* and CYP2C19 inhib 13.1.
For CCCCCC(C)NC(=O)c1ccoc1C (stereo not given) the results were sEH inhibitor -7.0 and sEH act 6.9.
For O=C(OCCCc1ccncc1)c1ccc(S(=O)(=O)N2CCOCC2)cc1 the results were sEH inhibitor 10.5, CYP2C19 activ 0, CYP2C9 activ 0, sEH act -10.1, CYP2C9 inh 97.2* and CYP2C19 inhib 95.5*.
`Oc1ccc(C=Nc2ccc(N3CCOCC3)cc2)c(O)c1` gave CYP2C19 activ 1, CYP2C9 activ 0.9, CYP2C9 inh 8.1 and CYP2C19 inhib -3.7.
CCn1nnnc1NCc1ccc(N2CCCC2)cc1 was read as CYP2C19 activ 0.2, CYP2C9 activ 0.2, CYP2C9 inh 81.4* and CYP2C19 inhib 79.3*.
Screening Cc1ccc(CSCCNC(=O)c2ccc(N(C)S(=O)(=O)c3ccccc3)cc2)cc1 returned sEH inhibitor 37.5, CYP2C19 activ 0.9, CYP2C9 activ 0.1, sEH act -37.5, CYP2C9 inh 86.5* and CYP2C19 inhib 8.2.
Screening COC(=O)CSc1cc(C)nc2ccc(OC)cc12 returned sEH inhibitor -8.0, CYP2C19 activ 0.7, CYP2C9 activ 0.9, sEH act 11.1, CYP2C9 inh 12.2 and CYP2C19 inhib 30.0.
For O=C(Cn1cnc2c(nnn2Cc2ccc(F)cc2)c1=O)NCC1CCCO1 (stereo not given) the results were sEH inhibitor 16.4 and sEH act -13.7.
COc1cccc(NC(=O)CNC(=O)c2cccs2)c1 was read as sEH inhibitor 3.8, CYP2C19 activ 0.5, CYP2C9 activ 0.7, sEH act 0.0, CYP2C9 inh 28.4 and CYP2C19 inhib 46.9.
For O=C(Nc1ccc2c(c1)OCO2)c1ccc(COc2ccc3c(c2)CCC3)o1 the results were sEH inhibitor 24.0, CYP2C19 activ 0.6, CYP2C9 activ 0.6, sEH act -21.9, CYP2C9 inh 40.1 and CYP2C19 inhib 38.5.
O=C(c1ccco1)N1CCN(S(=O)(=O)Cc2ccc(Cl)cc2)CC1 was read as sEH inhibitor 6.4, CYP2C19 activ 0.2, CYP2C9 activ 0.7, sEH act -2.8, CYP2C9 inh 31.2 and CYP2C19 inhib 77.9*.
Screening COc1cccc(OC)c1C(=O)N1CCN(Cc2ccc3c(c2)OCO3)CC1 returned sEH inhibitor 5.3, CYP2C19 activ 0.4, CYP2C9 activ 0.4, sEH act -5.5, CYP2C9 inh 60.8* and CYP2C19 inhib 56.7*.
O=C1CC(N2CCC(O)(c3ccc(Cl)cc3)CC2)C(=O)N1Cc1ccc(N2CCCC2=O)cc1 (stereo not given) was read as sEH inhibitor 3.0, CYP2C19 activ 0.2, CYP2C9 activ 0.5, sEH act -1.6, CYP2C9 inh 47.9 and CYP2C19 inhib 80.4*.
